Reference: PubChem BioAssay
Where “and” joins values, the source holds several entries; their conditions need not be identical. Equal entries are not always repeated. Calls of active or inactive are those of the source.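 How the source made its calls, unless noted: active means compounds whose cell count with miR-34 switched on is under 0.7 times the count with it off; inactive means the rest.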

Tests used:
[1] = viability loss with induced miR-34 in A549 – imaging, A549 dox-inducible miR-34, nuclei and caspase counts, primary screen (AID 1347080); conditions: A549 miR-34 inducible, Hoechst nuclei count, 48 h
[2] = MELAS cybrid and Rieske KO viability enhancers – cell-based, MELAS cybrids, Rieske KO mouse fibroblasts, CellTiter-Glo, primary screen (AID 1508586;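 active means mean z-score across replicates of 1.96 or higher in either the MELAS or the Rieske mutant cell line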;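 further: z relative to plate mean and SD of compound and empty wells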); conditions: low glucose
[3] = galactose survival enhancers in mitochondrial complex I cybrids – cell-based, galactose medium, ATP luminescence, primary screen (AID 1645843;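 active means z-score of at least 1.8 in each of two replicates, scored against plate mean and spread of sample wells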;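 further: positive z means more ATP and so rescue of galactose-driven cybrid death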); conditions: complex I mutant cybrid cells, 72 h, stronger effect = higher value
[4] = P. berghei load reduction in hepatocytes – cell-based, HepG2, luciferase luminescence, HepG2 viability, primary screen (AID 624349; in the data active means parasite load remaining mostly below about 12%, no sharp cut-off; inactive means mostly above about 10%;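 further: 100% = mean of DMSO negative control wells on the same plate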); conditions: P. berghei liver stage in HepG2, luciferase luminescence, concentration not given here; parasite load remaining: stronger effect = lower value; viability: measured here: HepG2 viability without parasites
[5] = biological target: NAD(+) hydrolase SARM1 (Homo sapiens) (UniProt Q6SZW1); experiment: blocking NAD cleavage by SARM1 SAM-TIR – cell lysate, NAD-Glo luminescence (AID 1508614;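 active means compound whose remaining NAD level is above about 45 nM, limit read from the data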); conditions: SAM-TIR HEK293T lysate NADase, at 1 µM, stronger effect = higher value
Chain of NAD(+) hydrolase SARM1 (Homo sapiens) (Q6SZW1 whole entry, looked up, the tested form may be a part): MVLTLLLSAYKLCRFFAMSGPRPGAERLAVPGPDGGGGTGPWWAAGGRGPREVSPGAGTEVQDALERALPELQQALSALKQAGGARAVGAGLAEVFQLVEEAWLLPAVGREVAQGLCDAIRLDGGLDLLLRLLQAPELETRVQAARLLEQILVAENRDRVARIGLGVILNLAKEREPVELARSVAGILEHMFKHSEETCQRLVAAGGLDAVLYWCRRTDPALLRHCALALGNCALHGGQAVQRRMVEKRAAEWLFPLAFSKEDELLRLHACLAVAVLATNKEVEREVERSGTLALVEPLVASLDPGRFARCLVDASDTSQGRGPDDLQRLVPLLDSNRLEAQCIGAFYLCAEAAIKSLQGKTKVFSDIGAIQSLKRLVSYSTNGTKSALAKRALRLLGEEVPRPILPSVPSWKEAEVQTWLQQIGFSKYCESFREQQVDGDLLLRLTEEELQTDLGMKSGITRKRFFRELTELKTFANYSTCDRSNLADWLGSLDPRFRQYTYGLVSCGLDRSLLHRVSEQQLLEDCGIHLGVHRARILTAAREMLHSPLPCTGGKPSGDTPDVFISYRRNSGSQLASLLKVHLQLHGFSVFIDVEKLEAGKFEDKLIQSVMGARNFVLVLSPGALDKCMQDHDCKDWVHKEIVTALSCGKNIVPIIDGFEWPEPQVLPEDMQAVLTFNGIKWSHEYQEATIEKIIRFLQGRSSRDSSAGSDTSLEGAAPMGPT

[6] = biological target: Mitogen-activated protein kinase 7 (Homo sapiens) (UniProt Q13164); experiment: Gal4-ERK5 driven luciferase induction – cell-based, HTS, primary screen (AID 1508626;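 active means luciferase signal above three times the same-plate solvent-only control wells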;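 further: luciferase driven by Gal4-ERK5 fusion binding five Gal4 sites before minimal TATA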); conditions: HeLa Gal4-ERK5 transactivation, 18 h, at 5 µM, stronger effect = higher value
Chain of Mitogen-activated protein kinase 7 (Homo sapiens) (Q13164 whole entry, looked up, the tested form may be a part): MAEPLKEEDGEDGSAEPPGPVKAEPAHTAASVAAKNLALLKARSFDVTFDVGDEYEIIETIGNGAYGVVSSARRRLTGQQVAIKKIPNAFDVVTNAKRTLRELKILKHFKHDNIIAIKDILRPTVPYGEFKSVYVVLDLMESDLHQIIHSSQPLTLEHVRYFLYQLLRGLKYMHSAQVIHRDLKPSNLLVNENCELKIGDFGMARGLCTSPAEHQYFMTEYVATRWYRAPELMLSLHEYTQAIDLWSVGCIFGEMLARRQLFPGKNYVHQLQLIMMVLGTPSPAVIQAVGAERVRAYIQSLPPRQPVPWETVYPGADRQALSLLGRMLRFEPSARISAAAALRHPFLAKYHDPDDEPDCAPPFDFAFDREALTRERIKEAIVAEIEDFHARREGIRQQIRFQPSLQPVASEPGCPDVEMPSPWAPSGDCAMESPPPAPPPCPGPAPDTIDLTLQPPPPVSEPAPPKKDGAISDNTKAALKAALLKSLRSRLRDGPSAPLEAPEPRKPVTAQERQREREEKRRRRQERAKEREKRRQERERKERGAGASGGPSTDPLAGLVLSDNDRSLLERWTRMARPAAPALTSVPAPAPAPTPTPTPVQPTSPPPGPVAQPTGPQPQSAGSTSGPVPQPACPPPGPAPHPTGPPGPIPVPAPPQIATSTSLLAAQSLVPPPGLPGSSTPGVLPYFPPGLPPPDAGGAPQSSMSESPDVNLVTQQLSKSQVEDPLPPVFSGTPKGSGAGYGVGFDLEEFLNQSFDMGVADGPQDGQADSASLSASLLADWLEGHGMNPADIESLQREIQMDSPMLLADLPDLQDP

[7] = compounds altering viability of human ES cells (AID 493140; call rule not given here;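 further: cells exposed to compounds for four days before counting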); conditions: human embryonic stem cell survival screen; stronger effect = higher value
[8] = stronger effect = lower value, cell number ratio, induced over uninduced
[9] = measured here: relative caspase fold change +Dox/-Dox
[10] = measured here: total cells with miR-34 induction, stronger effect = lower value
[11] = measured here: total cells without miR-34 induction
[12] = MELAS cybrid survival, CellTiter-Glo 48 h, stronger effect = higher value
[13] = Rieske KO mouse fibroblast survival, CellTiter-Glo 72 h

Row | SMILES | fold change [1, 8] | fold change [1, 9] | cell count [1, 10] | cell count [1, 11] | z-score [2, 12] | z-score [2, 13] | z-score [3] | fold change ([1]; stronger effect = lower value) | parasite load remaining [4] | viability [4] [%] | remaining NAD [5] | luciferase signal [6] | survival [7]
1 | C1CCN(C2CCNCC2)CC1 | 0.919 (inactive) | 0.5 | 8270 | 9000 | -1.03 (inactive) | 0.0453 | 0.44 (inactive) | – | – | – | – | – | –
2 | O=[N+]([O-])C=Cc1ccc2c(c1)OCO2 | 0.859 (inactive) | 0.554 | 5450 | 6350 | 0.246 (inactive) | -0.259 | – | – | – | – | – | – | –
3 | COC1CCC(OC2C[C@H]([C@]3(C)CC[C@]4(CC(O)C(C)[C@@H](C(C)C=C(C)C(=O)C(C)CC(C)C(=O)O)O4)O3)O[C@]3(O[C@@H]([C@H]4O[C@@](O)(CO)C(C)CC4C)CC3C)C2C)OC1C (some centres not stated) | 0.953 (inactive) | 1.13 | 874 | 918 | 0.291 (inactive) | -2.77 | – | – | – | – | – | – | –
4 | C[C@]12NC(Cc3ccccc31)c1ccccc12 | – | 0.318 | 8080 | 8230 | -0.147 (inactive) | -0.0728 | – | 0.981 (inactive) | – | – | – | – | –
5 | Oc1ccc2c3c1O[C@H]1c4oc5ccccc5c4C[C@@]4(O)[C@@H](C2)N(CC2CC2)CC[C@]314 | – | 0.462 | 9980 | 10900 | -0.602 (inactive) | 0.281 | -0.095 (inactive) | 0.915 (inactive) | 33.1% (inactive) | 94 | – | – | –
6 | Cc1sc2c(c1C)C(c1ccc(Cl)cc1)=NC(CC(=O)OC(C)(C)C)c1nnc(C)n1-2 (configuration not stated) | – | 0.485 | 5260 | 5520 | 0.154 (inactive) | -3.85 | – | 0.954 (inactive) | – | – | – | – | –
7 | Cc1ccc(C(C)Nc2ncnc3sccc23)cn1 (configuration not stated) | 0.921 (inactive) | 1.09 | 5250 | 5700 | -0.723 (inactive) | -0.439 | -0.4 (inactive) | – | – | – | – | – | –
8 | CN1C[C@H](C(=O)N[C@]2(C)O[C@@]3(O)[C@@H]4CCCN4C(=O)[C@H](Cc4ccccc4)N3C2=O)C=C2c3cccc4[nH]cc(c34)C[C@H]21 | – | 1.34 | 8820 | 10200 | -0.409 (inactive) | -0.32 | 1.08 (inactive) | 0.866 (inactive) | 33.4% (inactive) | 106 | 10 nM (inactive) | 80 AU (inactive) | –
9 | CC1=C(C(=O)Nc2ccccc2)SCCO1 | – | 0.79 | 8550 | 9880 | 0.971 (inactive) | -0.224 | -0.385 (inactive) | 0.865 (inactive) | – | – | – | – | –
10 | C=CC[C@@]1(O)CC[C@H]2[C@@H]3CCC4=CC(=O)CCC4=C3C=C[C@@]21C | 0.88 (inactive) | 0.451 | 7350 | 8350 | -0.295 (inactive) | -0.164 | – | – | – | – | – | – | –
11 | CN1C2CCC1CC(=O)C2 | 0.86 (inactive) | 0.54 | 8780 | 10200 | 0.543 (inactive) | -0.508 | 0.545 (inactive) | – | – | – | – | – | –
12 | CN1CCCCC1Cn1cc(C(=O)c2cc([N+](=O)[O-])ccc2I)c2ccccc21 (configuration not stated) | – | 0.479 and 0.87 | 5220 and 6710 | 5890 and 6500 | 0.0965 (inactive) | -0.371 | – | 0.887 (inactive) and 1.03 (inactive) | – | – | – | – | –
13 | N#Cc1cnn(-c2ccc(Cl)cc2)c1N | – | 1.03 | 8030 | 9420 | -0.167 (inactive) | -0.085 | 0.29 (inactive) | 0.852 (inactive) | – | – | – | – | –
14 | CC(=O)O[C@H]1CC[C@@]2(C)C(=CC[C@@H]3[C@@H]2CC[C@]2(C)C(=O)CC[C@@H]32)C1 | – | 1.2 | 9250 | 10400 | 0.711 (inactive) | -0.302 | – | 0.892 (inactive) | 73.2% (inactive) | 93.1 | – | 56 AU (inactive) | 0.583 (inactive)
15 | CCC1C(=O)OCC1Cc1cncn1C (configuration not stated) | 0.926 (inactive) and 0.807 (inactive) and 0.899 (inactive) | 1.4 and 2.3 and 1.43 | 9120 and 8440 and 10400 | 9850 and 10500 and 11500 | -0.194 (inactive) and -0.728 (inactive) | -0.153 and 0.0525 | 1.16 (inactive) and 0.695 (inactive) | – | 38.7% (inactive) | 114 | – | – | –
16 | C[C@]12CCC(O)C[C@@H]1CC[C@@H]1[C@H]2CC[C@]2(C)C(=O)CC[C@@H]12 (some centres not stated) | – | 1.48 | 7540 | 8080 | -0.116 (inactive) | -0.417 | – | 0.933 (inactive) | – | – | – | – | –
17 | CCCC(=O)OCC[N+](C)(C)C | – | 0.999 | 10000 | 10700 | 0.357 (inactive) | 0.101 | 0.43 (inactive) | 0.934 (inactive) | 42.8% (inactive) | 107 | – | – | –
18 | CCC1C=CC=CCC(C)C(O)[C@@](C)(O)C(=O)C(C)[C@@H](O)C(C)C(=O)C(C)C(O)C(C)C=CC(=O)OC2C(C)[C@]3(CCC(C)C(CC(C)O)O3)OC(CC1)[C@H]2C (some centres not stated) | 1.1 (inactive) | 0.572 | 3070 | 2800 | -0.13 (inactive) | -0.402 | – | – | – | – | – | – | –
19 | O=C1CCC[C@@H]2[C@@H]3CCCN4CCC[C@H](CN12)[C@@H]34 | 0.961 (inactive) | 1.02 | 9040 | 9410 | -0.296 (inactive) | 0.336 | – | – | – | – | – | – | –
